# Only some compounds are listed: those with a hit (about 3.4% of all), similar ones and a draw of the others.
# AmpC inh detg: AmpC beta-lactamase inhibition with detergent present | AmpC hydrolysis of nitrocefin, absorbance 480 nm, 0.01% Triton | Potency, µM (highest dose often 114 µM), for inactives: top-dose activity change, negative = inhibition, most hits filed as inhibitors | hit rate 0.041% among 370,000;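 also: 0% = no-compound wells and -100% = no-enzyme wells; nearly all actives have a fitted effect of over 25% in size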
#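 AmpC (5.3 nM in the dispensed reagent) in 20 mM phosphate pH 7.0 with 0.01% (detergent screen) or 0.0001% Triton X-100 was preincubated with compounds for 15 min at room temperature. Nitrocefin was then added from an 800 uM solution, and hydrolysis was followed at 480 nm.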
# Giardia FBPA inh-1: inhibitors of Giardia lamblia fructose-1,6-bisphosphate aldolase; purified Giardia FBPA; hit rate 0.71% among 290,000; Potency, µM (series often up to 59.6 µM), without a hit: at the highest dose activity, negative = inhibition, most hits filed as inhibitors; also: nearly all actives have a fitted effect of over 55% in size
# Target sequence (A8B2U2 whole entry, looked up): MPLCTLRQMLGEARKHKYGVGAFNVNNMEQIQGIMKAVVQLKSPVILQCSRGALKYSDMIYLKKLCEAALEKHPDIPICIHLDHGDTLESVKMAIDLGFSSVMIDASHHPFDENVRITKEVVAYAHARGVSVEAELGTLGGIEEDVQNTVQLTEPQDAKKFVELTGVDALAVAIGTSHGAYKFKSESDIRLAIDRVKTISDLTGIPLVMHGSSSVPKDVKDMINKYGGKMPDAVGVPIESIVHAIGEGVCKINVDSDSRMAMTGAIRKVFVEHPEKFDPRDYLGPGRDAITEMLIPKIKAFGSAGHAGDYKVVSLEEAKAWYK
#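 40 nM FBPA preincubated 10 min at RT with compound (up to 57.5 uM final), then substrate plus GAPDH/TPI/NAD/arsenate coupling and diaphorase/resazurin added. Fluorescence read after 20 min at RT, 525/598 nm.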
# AmpC inh no detg: AmpC beta-lactamase inhibition without detergent. P00811. AmpC nitrocefin hydrolysis, absorbance 480 nm, 0.0001% Triton. Potency, µM (titrated, usually from 57.1 µM), inactives show at the top dose activity change, negative = inhibition, most hits filed as inhibitors. hit rate 0.52% among 330,000. AID 485341;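 also: plate controls were no compound for no effect and no enzyme for full effect; nearly all actives have a fitted effect of over 20% in size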
#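 20 mM phosphate pH 7.0 + 0.01% (detergent screen) or 0.0001% Triton X-100; 5.3 nM AmpC reagent; cpd preinc 15 min RT; nitrocefin (800 uM stock) to start; A480 q20 s × 4 min; Activity was normalised to no-enzyme and no-compound control wells.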
# RE007 growth inh: less growth of the S. pombe RE007 Vpr strain; S. pombe RE007 Vpr strain, BacTiter-Glo ATP luminescence, 24 h; Potency, µM (series often up to 92.2 µM), for inactives: top-dose activity change, negative = less growth, actives largely listed as inhibitors; hit rate 0.21% among 360,000; active = well fitted falling curve with a large enough effect; inconclusive = small, poorly fitted or top-dose-only effect; inactive = no such curve, though single readings can be large or run the other way; also: nearly all actives have a fitted effect of over 50% in size
#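 Fission yeast strain RE007, carrying one chromosomally integrated HIV-1 vpr copy, was seeded at OD 0.01 in PMG+AL medium with 23 nL pinned compound. After 24 h at 30 °C and 99% humidity, viability was read by BacTiter-Glo luminescence.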
# Sm TGR block: S. mansoni TGR enzyme inhibition; Q962Y6; purified TGR, DTNB reduction, TNB absorbance 405 nm; Potency, µM (titrated, usually from 114 µM), for inactives: at the top dose activity change, negative = inhibition, most hits filed as inhibitors; hit rate 3% among 360,000; also: nearly all actives have a fitted effect of over 60% in size
#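 TGR 20 nM + NADPH 100 uM (dispensed conc.), cpd preinc 15 min RT; start with NADPH (500 uM addition) then DTNB (15 mM addition). Kinetic TNB absorbance, 405 nm filter. Four-parameter Hill fit across titration.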
# Giardia growth: Giardia lamblia growth inhibition | Potency, µM (titrated, usually from 57.5 µM), for inactives: at the top dose activity change, negative = inhibition, actives largely listed as inhibitors | hit rate 5% among 1,500 | Giardia lamblia trophozoite growth inhibition | shares compounds with Giardia FBPA inh-1;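 also: trophozoites exposed to compound for 48 h at 37 °C; nearly all actives have a fitted effect of over 70% in size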
# Mammalian tox: mammalian cytotoxicity of Giardia aldolase inhibitor hits; mammalian cell viability counter-screen, qHTS; hit rate 4% among 1,500; AID 2786; Potency, µM (doses to about 57.5 µM), for the others: at the top dose viability change, negative = toxicity, usual class: inhibitors; shares compounds with Giardia FBPA inh-1;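 also: Chinese hamster ovary cells used as mammalian cytotoxicity surrogate; viability measured as cellular ATP by luminescence; compound exposure lasted 48 h before reading; nearly all actives have a fitted effect of over 60% in size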
# Giardia FBPA inh-2: confirmation of Giardia fructose-bisphosphate aldolase inhibitors | AID 2787 | Potency, µM (doses to about 57.5 µM), without a hit: top-dose activity change, negative = inhibition, usual class: inhibitors | purified Giardia aldolase enzyme activity, qHTS | hit rate 5% among 1,500 | shares compounds with Giardia FBPA inh-1; also: nearly all actives have a fitted effect of over 45% in size
# Rabbit aldolase: blocks rabbit muscle aldolase in Giardia aldolase selectivity test | shares compounds with Giardia FBPA inh-1 | Rabbit muscle FBPA enzyme inhibition, selectivity counter-screen | Potency, µM (highest dose often 57.5 µM), inactives show at the top dose activity, negative = inhibition, most hits filed as inhibitors | hit rate 4% among 1,500; also: nearly all actives have a fitted effect of over 60% in size
# Target sequence (P00883 whole entry, looked up): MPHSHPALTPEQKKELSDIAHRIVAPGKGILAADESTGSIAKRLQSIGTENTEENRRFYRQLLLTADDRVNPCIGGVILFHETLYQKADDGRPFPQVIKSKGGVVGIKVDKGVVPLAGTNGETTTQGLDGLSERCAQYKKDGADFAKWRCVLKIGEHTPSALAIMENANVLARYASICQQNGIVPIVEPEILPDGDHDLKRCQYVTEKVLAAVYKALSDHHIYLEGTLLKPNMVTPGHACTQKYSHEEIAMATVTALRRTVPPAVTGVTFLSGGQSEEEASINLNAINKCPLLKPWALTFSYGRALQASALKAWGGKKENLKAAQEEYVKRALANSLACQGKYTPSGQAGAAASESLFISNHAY
# GAPDH counter: counter-screen for Giardia aldolase inhibitors: GAPDH coupling enzyme; Potency, µM (highest dose often 57.5 µM), without a hit: top-dose activity change, negative = inhibition, most hits filed as inhibitors; GAPDH coupling enzyme counterscreen, biochemical, qHTS; AID 2795; shares compounds with Giardia FBPA inh-1; hit rate 6% among 1,500; also: nearly all actives have a fitted effect of over 55% in size
# Starred values were filed as active, the others as inactive; ? = inconclusive; . = no result shown; [ ] = remark or other dose. Unless noted, calls follow the shape of the dose curve; as a rule, active = well fitted curve in the direction sought with a large enough effect; inconclusive = small, poorly fitted or top-dose-only effect, or another doubt; inactive = no such curve, though single readings can be large; an effect the other way counts as inactive or inconclusive. Unless noted, % is scaled to controls: 0 for no effect and ±100 for the full control effect; potency is read from the fitted curve at half-maximal effect.
SMILES,AmpC inh detg,Giardia FBPA inh-1,AmpC inh no detg,RE007 growth inh,Sm TGR block,Giardia growth,Mammalian tox,Giardia FBPA inh-2,Rabbit aldolase,GAPDH counter
O=C(NCCCN1CCCC1)[C@H](CSCc1ccccc1)N1Cc2ccccc2C1=O,-4%,18µM*,57%,18%,-3%,-3%[10.4 µM],-29%,11%,2%,17%
CN1CCN(Cc2coc3c(Cl)cc(Cl)cc3c2=O)CC1,-8%,13µM*,-11%,-2%,?,-12%,-8%,2%,8%,-11%
COc1ccccc1-n1c(-c2ccco2)n[nH]c1=S,-8%,14µM*,-18%,15%,-29%,3%[10.4 µM],6%,-3%,14%,-8%
Cc1nccn1CCCN1C(=O)OC2(CCCCC2)C1(C)O (centres undefined),0%,7%,-10%,17%,-1%,.,.,.,.,.
[O-][N+](=Cc1ccccc1)CC1(O)CCCCC1,.,.,.,8%,.,.,.,.,.,.
O=C(N/N=C/c1ccc(O)c(O)c1O)/C(=C/c1ccc([N+](=O)[O-])cc1)NC(=O)c1ccccc1,-4%,6.3µM*,-42%,-8%,0%,?,-12%,?,?,?
O=C(O)c1ccc(N2C(=O)CC(N3CCN(c4ccc(Cl)cc4)CC3)C2=O)cc1 (centres undefined),6%,-9%,-4%,-1%,?,.,.,.,.,.
Cc1cc(=O)n2nc(N3CCCC(C(=O)NCc4ccccc4Br)C3)sc2n1 (centres undefined),-3%,.,-4%,7%,-16%,.,.,.,.,.
COc1ccc2c(c1OC)C(=O)N(c1nc(SC)n[nH]1)C2=O,?,16µM*,-21%,-4%,-3%,19%,6%,-2%,2%,-18%
O=c1[nH]c(=S)[nH]c2sccc12,10%,7.1µM*,-12%,20%,34%,-6%[38.3 µM],-6%,-12%,-15%,-9%
CS(=O)(=O)c1nc(S(=O)(=O)c2ccc(Cl)cc2)c(NCCCn2ccnc2)s1,0%,.,24%,3%,-23%,.,.,.,.,.
O=C(Nc1ccc(F)cc1F)c1ccc(S(=O)(=O)N2CCCCC2)cc1,3%,.,-23%,5%,2%,.,.,.,.,.
Cc1cc(=O)n2cccc(O)c2n1,-7%,20µM*,-6%,20%,.,126%,-2%,-28%,?,?
COc1cccc(-c2nc(CS(=O)(=O)CC(=O)NC3CCC(C)CC3)c(C)o2)c1 (centres undefined),?,11%,96%,-5%,-17%,.,.,.,.,.
CC(=O)N1CCc2c(sc3c2c(=O)n(-c2ccccc2)c(=O)n3CC(=O)NCC2CCCO2)C1 (centres undefined),-7%,10µM*,-7%,23%,-5%,-4%[38.3 µM],-13%,-27%,-15%,-9%
COC(=O)c1ccc(NC(=S)NC(=O)c2cccnc2)cc1,-6%,7.1µM*,-12%,-1%,?,-13%[38.3 µM],-22%,1%,10%,5%
Cc1ccc(-n2nc3c(=S)[nH]nc(C)c3c2C)cc1,-12%,25µM*,-10%,-6%,0%,-5%,-4%,5%,9%,16%
CCOC(=O)N1CCN(C(=S)NC(=O)c2ccc(F)c(F)c2)CC1,3%,16µM*,2%,-9%,-29%,59%,-15%,2%,6%,10%
Cc1cc2c(C)cc(=O)oc2c2c1NCCC2,0%,-4%,.,0%,4%,.,.,.,.,.
CN(CCOc1ccccc1)CC(=O)Nc1ccc(Cl)c(S(=O)(=O)N(C)C)c1,?,16µM*,46%,-9%,7%,-16%[10.4 µM],-2%,-5%,-1%,9%
COc1ccc(C2=NN(C(=O)COC(=O)c3ccc(NC(=O)CC#N)cc3)C(c3ccco3)C2)cc1 (centres undefined),?,.,-38%,2%,1%,.,.,.,.,.
O=c1cc2oc3cc(O)c(O)cc3c(-c3ccccc3O)c-2cc1O,1%,16µM*,16µM*,.,8.9µM*,-20%,8%,?,-6%,10%
O=C(Nc1cccnc1)c1ccccc1-c1nc(-c2ccccc2F)no1,?,-1%,-22%,-18%,-11%,.,.,.,.,.
Cc1cccc(/C=N/NC(=O)Cn2nnnc2N)n1,-7%,18µM*,-17%,11%,-14%,11%,-3%,3%,8%,10%
COc1ccc(C2CC(c3ccccc3C)n3nc(N)nc3N2)cc1 (centres undefined),-14%,2%,?,-2%,3%,.,.,.,.,.
SMILES,AmpC inh detg,Giardia FBPA inh-1,AmpC inh no detg,RE007 growth inh,Sm TGR block,Giardia growth,Mammalian tox,Giardia FBPA inh-2,Rabbit aldolase,GAPDH counter
Cc1cc(=O)[nH]c(N/N=C/c2ccccn2)n1,-7%,?,-3%,-6%,-2%,.,.,.,.,.
COCCOC(=O)c1c(NC(=O)CNCc2ccco2)sc(C(N)=O)c1C,3%,-11%,75%,-6%,-22%,.,.,.,.,.
CCc1ccc(S(=O)(=O)/N=C2\C=C(Nc3cccc(C(=O)O)c3)C(=O)c3ccccc32)cc1,0%,.,-24%,-11%,-23%,.,.,.,.,.
Cn1c(SCC(=O)N2c3ccccc3Sc3ccc(Cl)cc32)nnc1-c1ccco1,-10%,2%,-8%,6%,-27%,.,.,.,.,.
CON(C)c1nc(C2CCCCC2)c2cc(C)ccc2n1,.,.,.,-5%,.,.,.,.,.,.
O=Cc1c(-c2ccccc2)nc2ccccn12,3%,0%,-9%,-14%,7%,.,.,.,.,.
CCOC(=O)Cc1csc(NC(=S)NC(=O)c2cccc([N+](=O)[O-])c2)n1,-4%,4.5µM*,-25%,4%,-14%,?,4%,12%,4%,11%
NS(=O)(=O)c1ccc(NC(=S)NCc2ccc(Cl)cc2)cc1,-5%,16µM*,-40%,-13%,?,-8%[10.4 µM],-9%,-6%,2%,9%
COc1ccc(CNC(=O)CN(C)Cc2ccc(C(C)(C)C)cc2)cc1,-1%,22µM*,86%,-3%,-3%,-10%[10.4 µM],-6%,-5%,-5%,0%
CN1C(=O)/C(=C2\SC(=S)N(NC(=O)c3cccnc3)C2=O)c2ccccc21,-13%,7.1µM*,-31%,0%,-32%,11µM*,7%,-3%,6%,-4%
COc1ccccc1N(C)c1cc2c(c3c1ccn3C)C1CCC2C1 (centres undefined),.,.,.,-8%,.,.,.,.,.,.
CCOc1ccc(OCC)c(NC(=O)CN2CCN(CC(=O)NC(C)C)CC2)c1,-9%,32µM*,16%,-4%,-2%,25%,-12%,-1%,2%,8%
C[N+](C)(C)CCOC(=O)CBr,-19%,-2%,-3%,17%[18.4 µM],-27%,.,.,.,.,.

# Bioassay records as filed in PubChem.
